This is an account of results in PubChem BioAssay.

Assay [1] is described as follows: circadian clock period modulators, cell-based, LOPAC library, luminescence reporter (AID 2774).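 Note: values are relative to mean of DMSO wells on each plate.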 As to conditions: circadian reporter cells, at 7 µM, actives lie on both sides.
In assay [2] the test system is Hepatitis C virus NS3 helicase. The experiment in a line: HCV NS3 helicase inhibitors, primary screen, biochemical, fluorescence polarization, LOPAC1280 library (AID 687035; in the data active = inhibition above about 37%). As to conditions: Purified HCV NS3 helicase, Cy5-dT15 ssDNA binding fluorescence polarization; stronger effect = higher value; concentration not given here.
A short description of assay [3]: Cy5 fluorescence quenching or enhancement artefacts, artefact control for HCV NS3 helicase inhibitor project, biochemical, LOPAC1280 (AID 687037). The note with it: Cy5-DNA-NS3h complex fluorescence interference counterscreen.
A short description of assay [4]: sensitizers of A549 cells to miR-34 induction, primary screen, imaging, A549 dox-inducible miR-34, nuclei and caspase counts (AID 1347080;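 active = compounds whose cell count with miR-34 switched on is under 0.7 times the count with it off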). The note with it: A549 miR-34 inducible, Hoechst nuclei count, 48 h.
A short description of assay [5]: phospholipid biosynthesis inhibitors in animal cells, primary screen, cell-based, LOPAC library, screen 4 (AID 1347384). As to conditions: phospholipid biosynthesis inhibition screen, at 10 µM.
The nature of assay [6]: viability rescue of complex I mutant cybrids, primary screen, cell-based, galactose medium, ATP luminescence (AID 1645843;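 active = z-score of at least 1.8 in each of two replicates, scored against plate mean and spread of sample wells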;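 note: positive z means more ATP and so rescue of galactose-driven cybrid death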). As to conditions: complex I mutant cybrid cells, 72 h, stronger effect = higher value.
[7] abbreviates: stronger effect = lower value, cell number ratio, induced over uninduced.
The mark [8] stands for this setting: measured here: relative caspase fold change +Dox/-Dox.
The mark [9] stands for this setting: measured here: total cells with miR-34 induction, stronger effect = lower value.
The mark [10] stands for this setting: measured here: total cells without miR-34 induction.

Calls of active or inactive are those of the source. Unless noted, the rule behind the calls is not given here.

`C[C@H](O)C(=O)C1=Nc2c(nc(N)[nH]c2=O)NC1`: in assay [1], the period change is 0.19 h (inactive). In assay [2], the inhibition is -3% (inactive). Besides, in assay [3], the fluorescence ratio (interference) was 0.9 (inactive). In addition, the values for the fold change in assay [4] (setting [7]) and in assay [4] (setting [8]) were 0.965 (inactive) and 1.64, respectively. Further, the cell count in assay [4] (setting [9]) is 10200; in assay [4] (setting [10]) it was 10500. Besides, in assay [5], the outcome was inactive. Further, in assay [6], the z-score was 0.4 (inactive).
For the compound `CC(N)=NCCCC[C@@H](N)C(=O)O`, the period change in assay [1] is 0.055 h (inactive). Also, in assay [2], the inhibition was -4% (inactive). Moreover, in assay [3], the fluorescence ratio (interference) was 0.9 (inactive). Moreover, the fold change in assay [4] (setting [7]) was 1.08 (inactive); in assay [4] (setting [8]), 1.26. Besides, the cell count amounted to 11400 in assay [4] (setting [9]) and 10600 in assay [4] (setting [10]). The compound was classed as inactive in assay [5]. Moreover, the z-score in assay [6] is 0.39 (inactive).
Take `CC(N)=O`: the period change in assay [1] is -0.19 h (inactive). In addition, in assay [2], the inhibition was 0% (inactive). The fluorescence ratio (interference) in assay [3] is 0.9 (inactive). Also, the fold change in assay [4] (setting [7]) is 1.08 (inactive); in assay [4] (setting [8]), 1.34. The cell count came out at 10600 in assay [4] (setting [9]) and 9870 in assay [4] (setting [10]). Besides, the result in assay [5] was inactive. For the same compound, in assay [6], the z-score was 1.1 (inactive).
As for `O=C(c1ccc2c(c1)OCCO2)N1CCCCC1`, the period change in assay [1] was -0.22 h (inactive). The inhibition in assay [2] was -1% (inactive). In addition, the fluorescence ratio (interference) in assay [3] was 1 (inactive). In addition, the results for the fold change in assay [4] (setting [7]) and in assay [4] (setting [8]) were 1.07 (inactive) and 1.38, respectively. Further, the cell count in assay [4] (setting [9]) was found to be 9110; in assay [4] (setting [10]), 8530. Besides, in assay [5], the result was inactive. The z-score in assay [6] was 0.315 (inactive).
Take `O=C(O)/C=C/c1cnc[nH]1`: the period change in assay [1] was -0.135 h (inactive). The inhibition in assay [2] was -2% (inactive). Further, the fluorescence ratio (interference) in assay [3] is 1 (inactive). Moreover, the fold change in assay [4] (setting [7]) was 1.01 (inactive); in assay [4] (setting [8]), 2.13. Moreover, the cell count in assay [4] (setting [9]) turned out to be 10700; in assay [4] (setting [10]), 10600. The result in assay [5] was inactive. The z-score in assay [6] was 0.495 (inactive).
Turning to `COC(=O)C(N)Cc1ccc(Cl)cc1` (stereo not given), in assay [1], the period change was -0.02 h (inactive). The inhibition in assay [2] is 1% (inactive). In addition, the fluorescence ratio (interference) in assay [3] was 1 (inactive). For the same compound, the results for the fold change in assay [4] (setting [7]) and in assay [4] (setting [8]) were 0.984 (inactive) and 1.85, respectively. For the same compound, the cell count in assay [4] (setting [9]) was 9580; in assay [4] (setting [10]) it was 9740. In addition, in assay [5], the call was inactive. Besides, the z-score in assay [6] was 0.46 (inactive).
For `O=C(O)C1CCNCC1`, the period change in assay [1] is -0.105 h (inactive). In assay [2], the inhibition was -2% (inactive). Besides, in assay [3], the fluorescence ratio (interference) was 1 (inactive). For the same compound, the values for the fold change in assay [4] (setting [7]) and in assay [4] (setting [8]) were 1.1 (inactive) and 0.954, respectively. The cell count in assay [4] (setting [9]) came to 10700; in assay [4] (setting [10]), 9760. The compound was called inactive in assay [5]. The z-score in assay [6] was 0.31 (inactive).
As to `Cc1nc(N=Nc2ccc(S(=O)(=O)O)cc2S(=O)(=O)O)c(COP(=O)(O)O)c(C=O)c1O`, in assay [1], the period change was 0.055 h (inactive). Also, the inhibition in assay [2] is 0% (inactive). In addition, the fluorescence ratio (interference) in assay [3] is 1 (inactive). The fold change was 0.994 (inactive) in assay [4] (setting [7]) and 1.49 in assay [4] (setting [8]). The cell count in assay [4] (setting [9]) came out at 9390; in assay [4] (setting [10]) it was 9440. Besides, the compound was called inactive in assay [5]. For the same compound, the z-score in assay [6] is 0.795 (inactive).
Take `O=C(O)CCCC[C@@H]1CCSS1`: the period change in assay [1] was 0.11 h (inactive). Besides, the inhibition in assay [2] was 0% (inactive). Also, the fluorescence ratio (interference) in assay [3] is 1 (inactive). For the same compound, the figures for the fold change in assay [4] (setting [7]) and in assay [4] (setting [8]) were 0.958 (inactive) and 0.931, respectively. Also, the cell count in assay [4] (setting [9]) is 9120; in assay [4] (setting [10]) it was 9520. The compound was called inactive in assay [5]. In assay [6], the z-score was 0.53 (inactive).
On to `CN1CCc2cc(NC(=O)Nc3cccnc3)ccc21`, for which the period change in assay [1] was 0.02 h (inactive). In addition, the inhibition in assay [2] was -2% (inactive). For the same compound, in assay [3], the fluorescence ratio (interference) was 1 (inactive). The fold change is 1.02 (inactive) in assay [4] (setting [7]) and 2.86 in assay [4] (setting [8]). Moreover, the cell count in assay [4] (setting [9]) came out at 10800; in assay [4] (setting [10]), 10700. For the same compound, the compound was called inactive in assay [5]. Also, the z-score in assay [6] is 1.34 (inactive).
